# Assay outcomes deposited in PubChem by National Center for Advancing Translational Sciences (NCATS).
# Rows were chosen to be rich in hits. Some 8.7% of all compounds tested hit in one or more screens of this group.
# JMJD2A Tudor inh: inhibitors of human JMJD2A Tudor domain. AlphaScreen JMJD2A-Tudor / H3K4me3 peptide binding. AID 504339. O75164. 390,000 compounds, 4.4% hits. Potency, µM (doses to about 114 µM), inactives show at the top dose activity change, negative = inhibition, usual class: inhibitors; further: on the % scale 0 is the no-effect control and ±100 the full control effect; nearly all actives have a fitted effect of over 50% in size
# Sfp PPTase inh: inhibitors of Bacillus subtilis Sfp phosphopantetheinyl transferase; Biochemical Sfp PPTase activity, qHTS; AID 1490; 310,000 compounds, 3.5% hits; Potency, µM, for the others: largest response in the series, negative = inhibition, hits mostly inhibitors;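 further: the enzyme is Sfp with the accession as filed and its product quenches rhodamine fluorescence; 0% = enzyme reaction without inhibitor and -100% = no enzyme wells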
#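 Fluorescence-quenching assay: 15 nM Sfp-PPTase preincubated 15 min at room temperature with compound, then 5 uM rhodamine-CoA and 12.5 uM BHQ-2-labelled YbbR peptide added. Fluorescence (ex 525/em 598 nm) read at start and after 30 min; difference gives rate.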
# BAZ2B block: BAZ2B (human) inhibition; Q9UIF8; AlphaScreen BAZ2B-H3K14Ac peptide displacement; Potency, µM (highest dose often 114 µM), inactives show at the top dose activity change, negative = inhibition, hits mostly inhibitors; 360,000 compounds, 4.4% hits; AID 504333; further: on the % scale 0 is the no-effect control and ±100 the full control effect; nearly all actives have a fitted effect of over 60% in size
#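 Multi-concentration screen (max 110 uM) measuring displacement of acetylated histone H3 peptide from BAZ2B by AlphaScreen, using 50 nM protein, 50 nM peptide and 10 ug/mL streptavidin donor plus Ni-chelate acceptor beads.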
# G9a inh: blocks human histone lysine methyltransferase G9a | 350,000 compounds, 8.8% hits | Q96KQ7 | G9a H3K9 monomethylation, AlphaScreen, 2 h | Potency, µM (series often up to 102 µM), for the others: top-dose activity, negative = inhibition, hits mostly inhibitors; further: on the % scale 0 is the no-effect control and ±100 the full control effect; nearly all actives have a fitted effect of over 75% in size
# Target sequence (Q96KQ7 913-1193 limits assumed): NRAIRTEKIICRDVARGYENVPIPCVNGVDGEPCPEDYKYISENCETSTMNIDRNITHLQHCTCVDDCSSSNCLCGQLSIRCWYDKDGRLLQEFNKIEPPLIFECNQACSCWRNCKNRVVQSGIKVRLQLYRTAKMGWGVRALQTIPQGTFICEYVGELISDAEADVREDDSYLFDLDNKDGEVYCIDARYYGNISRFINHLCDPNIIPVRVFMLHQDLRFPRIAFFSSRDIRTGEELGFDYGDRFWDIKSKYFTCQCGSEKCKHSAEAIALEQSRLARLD
#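 Quantitative HTS format: methyltransferase activity on a biotin-tagged H3K9 peptide is measured by AlphaScreen, using a rabbit anti-monomethyl-H3K9 antibody with streptavidin donor and anti-IgG acceptor beads. Final levels are 20 nM enzyme, 500 nM peptide, 20 uM SAM; 2 h RT.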
# HP1b chromo inh: inhibitors of HP1-beta chromodomain binding to methylated histone tails | 390,000 compounds, 0.56% hits | P83916 | AID 540317 | AlphaScreen HP1-beta / biotin-H3K9me3 peptide binding | Potency, µM (series often up to 114 µM), without a hit: top-dose activity change, negative = inhibition, hits mostly inhibitors; further: nearly all actives have a fitted effect of over 70% in size
# Target sequence (P83916 whole entry, looked up): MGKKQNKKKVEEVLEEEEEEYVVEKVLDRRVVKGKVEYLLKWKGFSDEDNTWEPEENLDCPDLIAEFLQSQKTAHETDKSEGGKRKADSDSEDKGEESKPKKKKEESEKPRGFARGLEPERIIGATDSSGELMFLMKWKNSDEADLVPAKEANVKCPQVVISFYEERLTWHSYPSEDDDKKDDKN
#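 HP1-beta protein (50 nM final) preincubated 30 min at room temperature with biotinylated H3(1-18)K9me3 peptide (50 nM) in PBS pH 7.4, 0.01% Tween-20, then compound added for 30 min. AlphaScreen streptavidin donor/nickel chelate acceptor beads (10 ug/mL final), 30 min dark, luminescence read.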
# 12-LOX inh: ALOX12 (human) lipoxygenase inhibition. AID 1671190. 580,000 compounds, 1.1% hits. Potency, µM (highest dose often 108 µM), for inactives: at the highest dose activity change, negative = inhibition, most hits filed as inhibitors. purified 12hLO, xylenol orange hydroperoxide absorbance. P18054; further: on the % scale 0 is the no-effect control and ±100 the full control effect
#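 Hydroperoxide product was detected by ferrous iron/xylenol orange as the 573 to 405 nm absorbance ratio. Arachidonic acid at 40 uM (final) was turned over for 30 min at room temperature by 150 nM human 12hLO, pH 7.0 Hepes buffer, after 15 min compound preincubation.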
# The depositor's hits bear a star; ? = inconclusive; . = not tested or not shown; ! = a repeat was not active; [ ] = dose if it differs, or a comment. The call rests on the fitted dose curve; in most records, active means well fitted curve in the direction sought with a large enough effect; inconclusive means small, poorly fitted or top-dose-only effect, or another doubt; inactive means no such curve, though single readings can be large; an effect the other way counts as inactive or inconclusive. Potency means the concentration at half of the fitted maximal effect.
SMILES,JMJD2A Tudor inh,Sfp PPTase inh,BAZ2B block,G9a inh,HP1b chromo inh,12-LOX inh
Cc1cccc(OCc2n[nH]c(=S)o2)c1C,-13%,-2%,56µM*,20µM*,50%,-10%
COc1cccc(/C=C/C(=C2/C(=O)N(c3ccccc3)N=C2C)c2ccc(Br)cc2)c1OC,-31%,9%,1.3µM*,?,-21%,.
CC(C)c1ccc(C2C3=C(CC(C)(C)CC3=O)NC3=C2C(=O)c2ccccc23)cc1 (stereo unspecified),?,-16%,?,?,-36%,?
CCc1cc2ccc(C)cc2nc1SCC(=O)N1CCN(C(=O)c2ccco2)CC1,89µM*,?,?,?,?,0%
COC(=O)[C@@]1(C)[C@H]2C(=O)N(Cc3ccccc3)C(=O)[C@H]2[C@H]2CN=C(SCc3ccc(C)cc3)N21,?,.,.,.,42%,40µM*
O=C(c1csc2c1CCCC2)N1CCCC(OCc2ccccn2)C1 (stereo unspecified),.,.,.,.,.,22%
Cn1c(N)c(C(=O)/C=C/c2ccccc2)c(=O)[nH]c1=O,-24%,50µM*,-2%,?,-24%,1%
c1ccc(C2NCCn3cccc32)cc1 (stereo unspecified),?,-14%,?,50µM*,26%,?
CC(=O)C1=C(C)N(CC2CC2)C(=O)N[C@H]1c1ccc(Br)cc1,-8%,-11%,-4%,-31%,34%,4%
COC(=O)C1=C(C)N(c2ccc(F)cc2)C(=O)C1,-11%[57.1 µM],12%,12%,45µM*,61%,-11%
COc1ccc2[nH]c(=O)c(CN(C(=O)c3cccc(Cl)c3)c3ccccc3OC)cc2c1,-12%,.,-10%,14µM*,15%,?
c1ccc(C2=Nn3c(nnc3-c3ccco3)SC2)cc1,-24%,50µM*,-27%,32µM*,-15%,?
O=C(COc1ccccc1)NCC(=O)N1CCCC1,-3%,24%,-3%,7%,14%,?
Cc1ccccc1-c1nc(NCc2cccnc2)c2ccccc2n1,.,-4%,.,.,.,28µM*
O=C(c1ccccc1)c1ccc(OCCO)cc1,-3%,16%,-13%,2%,30%,-4%
CSCCC(C(=O)NCc1cccs1)N1C(=O)c2ccccc2C1=O (stereo unspecified),-16%,5%,5%,8%[59 µM],3%,12%
N=C1N(c2ccccc2)C(=S)C(=Nc2ccccc2)N1c1ccccc1,25µM*,.,.,.,45µM*,?
NC[C@@H]1O[C@H](C23CC4CC(CC(C4)C2)C3)Cc2c1ccc(O)c2O,?,50µM*!,?,16µM*,-3%,?
Cc1cc(Br)ccc1NC(=S)Nc1cccc([N+](=O)[O-])c1,-35%,?,-1%,45µM*,-19%,?
Cc1c(C(=O)c2ccccc2)oc2ccc(NC(=O)c3ccncc3)cc12,.,.,.,.,.,12%
COc1ccccc1OCc1ccc(C(=O)N/N=C/c2ccco2)cc1,-15%,30%,-8%,7%,17%,-14%
Cc1ccc(/C=C/C(=O)Nc2cccc3cccnc23)o1,-31%,-30%,?,?,-18%,32%
O=C(NNc1ccc([N+](=O)[O-])cc1[N+](=O)[O-])C1C2CCCCC21 (stereo unspecified),-24%,-1%,-16%,?,-4%,-7%
Cc1ccc(S(=O)(=O)N2CCN(c3ccc([N+](=O)[O-])c(NCCN4CCOCC4)c3)CC2)cc1,?,-4%,-33%,?,-7%,-22%
O=S(=O)(/N=C(/NS(=O)(=O)c1ccccc1)c1ccccc1)c1ccccc1,-18%,17%,-3%,?,38%,-4%
CN(C)CCCc1cc(C(=O)Nc2ccc(-c3ccncc3)cc2)ccc1O,.,-1%,.,25µM*!,.,?
O=C(Cn1ccn2nc(-c3ccc(F)cc3)c(CO)c2c1=O)N1CCCc2ccccc21,.,.,.,.,.,51%
O=C(CCS(=O)(=O)c1ccc(Br)cc1)Nc1ccc(F)cc1F,9%,.,10%,2%[59 µM],33%,-2%
